Among all 340,000 compounds or so, about 2,000 (0.59%) were called active. The sample holds actives, similar compounds and a random draw of the others, so the mix is not that of the screen. Unmarked numbers belong to inactive results. Rule as the data show it: active = activation mostly above about 9.5% (no sharp cut-off); inactive = mostly below about 7.6%.
These molecules were tested against 5-hydroxytryptamine receptor 5A (Homo sapiens) (UniProt P47898) (assay: HTR5A agonists in luminescence cell assay, primary screen, counter-screen for OPRM1-OPRD1 heterodimer agonist project, full-deck HTS (AID 504692;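 also: 0% = cells with vehicle only and 100% = reference agonist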)). Conditions: cell-based, at 9.3 µM, stronger effect = higher value.
Sequence of 5-hydroxytryptamine receptor 5A (Homo sapiens) (P47898 whole entry, looked up): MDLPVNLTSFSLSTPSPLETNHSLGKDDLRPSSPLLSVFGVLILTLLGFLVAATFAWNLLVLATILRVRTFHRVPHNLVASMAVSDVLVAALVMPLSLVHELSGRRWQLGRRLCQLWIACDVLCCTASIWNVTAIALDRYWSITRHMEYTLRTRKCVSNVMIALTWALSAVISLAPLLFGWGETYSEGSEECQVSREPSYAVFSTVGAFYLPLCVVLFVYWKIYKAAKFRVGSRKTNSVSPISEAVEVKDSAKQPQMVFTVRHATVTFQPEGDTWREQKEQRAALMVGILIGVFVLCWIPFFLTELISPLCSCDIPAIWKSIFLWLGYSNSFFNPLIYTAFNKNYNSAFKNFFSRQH

| SMILES | activation |
| --- | --- |
| O=C(c1cccnc1)N(c1cc2sc(=O)oc2c2ccccc12)S(=O)(=O)c1ccccc1 | 16.1% (active) |
| CCOC(=O)c1c(/N=C/c2cc(C)ccc2O)sc2c1CCC2 | 3.38% |
| Cc1cc(C)c(S(=O)(=O)N(C)CC(=O)NCC2CCCO2)c(C)c1 (stereo unspecified) | 8.59% |
| CCOc1cc(/C=C2/N=C(c3ccc(C(C)(C)C)cc3)OC2=O)cc(Cl)c1OS(C)(=O)=O | 13.3% (active) |
| Cc1cccc(N2Cc3ccccc3C2=NC(=O)c2ccc(Cl)nc2)c1 | 2.14% |
| O=C(c1cccc([N+](=O)[O-])c1)N1CCN(Cc2ccccc2)CC1 | 5.31% |
| Cc1cc(C(C)(C)C)oc1C(=O)N(CC(=O)NC1CCCC1)Cc1ccc(Cl)cc1 | 2.84% |
| Cc1ccc(CN2CCN(Cc3ccc(OCCO)cc3)CC2CCO)o1 (stereo unspecified) | 15% (active) |
| O=C(NCc1cc(F)cc(C(F)(F)F)c1)C1CCC(=O)N(C2CCCC2)C1 (stereo unspecified) | 2.09% |
| CC1CCC2CCCCC2N1C(=O)c1cc([N+](=O)[O-])cc([N+](=O)[O-])c1 (stereo unspecified) | 4.16% |
| CC(C)OC(=O)c1c(NC(=O)c2ccco2)sc2c1CCCC2 | 14.5% (active) |
| Cc1ccc2nc(N(CCN(C)C)C(=O)C3=COCCO3)sc2c1 | -2.68% |
| COc1ccccc1C(=O)COC(=O)COc1ccc(C#N)cc1 | -2.03% |
| CCCCCCCCCCOC(=O)Cn1c(COc2cccc(OC)c2)[n+](C)c2ccccc21 | 13.7% (active) |
| CCOc1ccc(CCNC(=O)C(CC)n2nc(C)n3c(cc4sccc43)c2=O)cc1OCC (stereo unspecified) | 8.13% |
| Cc1csc2nc(COC(=O)c3cccc(N(C)C)c3)cc(=O)n12 | -1.39% |
| O=C1CCCC2=C1C(c1cccs1)n1nc(SCc3ccccc3)nc1N2 (stereo unspecified) | 1.85% |
| O=C(CN(c1ccccc1)S(=O)(=O)c1ccc(Cl)cc1)Nc1ccccc1C(=O)N1CCCC1 | -0.02% |
| O=C(COC(=O)c1cc[n+]([O-])cc1)Nc1ccc(Cl)c(C(F)(F)F)c1 | 3.73% |
| COc1ccc(NC(=O)COC(=O)c2ccc(NS(=O)(=O)/C=C/c3ccccc3)cc2)cc1 | -1.75% |
| O=C(NCCCN1CCCC1=O)c1ccc(S(=O)(=O)Nc2ccccc2)cc1 | -1.42% |
| CCN1CCN(C(=O)/C=C\C(=O)O)CC1 | 2.72% |
| CCOc1ccc(S(=O)(=O)NCCCn2ccnc2)cc1NC(C)=O | 2.78% |

| SMILES | activation |
| --- | --- |
| COc1ccccc1CNC(=O)C1CCN(S(=O)(=O)c2ccc3c(c2)CC(C)N3C(=O)C2CC2)CC1 (stereo unspecified) | -0.1% |
| CC(=O)N1CCN(S(=O)(=O)c2ccc(C)c([N+](=O)[O-])c2)C1C(C)C (stereo unspecified) | 0.82% |
| CCc1nn(CCCC(=O)Nc2ccc(C)cc2C)c(=O)c2cc3occc3n12 | 0.19% |
| CCOc1ccc2[nH]c(=O)c(CN(CCCO)C(C)=O)cc2c1 | 4.2% |
| COc1cccc(OC)c1C(=O)N1CCN(Cc2cccnc2)CC1 | 3.95% |
| CN(C)CCCO/N=C(\c1ccccc1)c1ccncc1 | 7.85% |
| Cc1ccc(C(=O)NC2CCN(C(=O)Nc3ccccc3Cl)CC2)cc1 | -0.54% |
| COc1ccc(NC(=O)CSc2nnc(-c3ccccc3F)n2C2CC2)cc1S(N)(=O)=O | -5.29% |
| COC(=O)CSc1nnc(-c2cccnc2)o1 | 0.3% |
| OCCC1CN(Cc2cccc(OC3CCCC3)c2)CCN1Cc1ccsc1 (stereo unspecified) | 0.37% |
| C/C(=N\NS(=O)(=O)c1cccc([N+](=O)[O-])c1)c1cc2ccccc2o1 | 11.2% (active) |
| CC1CCN(CC(=O)Nc2nccs2)CC1 | -1.58% |
| CCOC(=O)C1CCCN(S(=O)(=O)c2ccc(-n3cnnn3)c(C)c2)C1 (stereo unspecified) | 1.69% |
| O=C(CN(C(=O)c1csnn1)c1cccc(F)c1)NCc1ccc(F)cc1 | -2.96% |
| COc1ccccc1CNC(=O)COn1nnc2ccc(S(=O)(=O)N3CCOCC3)cc21 | -2.13% |
| Cc1cc(NC(=O)COc2ccc([N+](=O)[O-])cc2)no1 | -2.97% |
| CC1(C)C2CCC1(CS(=O)(=O)NCCc1c[nH]c3ccccc13)C(=O)C2 (stereo unspecified) | 41.5% (active) |
| Cc1ccc(CN2CCN(Cc3cn(C)nc3-c3ccccc3)CC2CCO)o1 (stereo unspecified) | -1.42% |
| CCOC(=O)c1ccccc1NS(=O)(=O)c1c(C)nc2sccn2c1=O | -1.95% |
| CC(=O)N1CCN(S(=O)(=O)c2c(F)cc(F)c(Cl)c2F)CC1 | 11.6% (active) |
| CC(OC(=O)CCc1nc(=O)c2ccccc2n1C)C(=O)NCc1ccc2c(c1)OCO2 (stereo unspecified) | -4.46% |
| CCCCCOC(=O)c1ccc(N2C(=O)C3C4C=CC(C4)C3C2=O)cc1 (stereo unspecified) | -1.59% |
| COc1cccc(NC(=O)CN(C)CC(=O)Nc2ccc3c(c2)CCC3)c1 | 7.9% |

| SMILES | activation |
| --- | --- |
| CCn1c(SCC(=O)N/N=C/c2ccncc2)nc2ccccc21 | 0.02% |
| CC1C(=O)N(Cc2ccccc2)c2ccccc2N1C(=O)c1ccccc1 (stereo unspecified) | 0.41% |
| O=C(COC(=O)CCCNC(=O)c1ccc(Cl)cc1)Nc1cc(Cl)ccc1Cl | 7.08% |
| O=C(CC(O)(C(F)(F)F)C(F)(F)F)Nc1ccc(Cl)c(Cl)c1 | 20.1% (active) |
| CNc1nnc(-c2ccco2)s1 | 15.4% (active) |
| Cc1ccc2nc(-c3ccc(NC(=O)c4cccnc4)cc3)oc2c1 | 1.12% |
| COc1ccc(C(=O)NC(C)c2nccs2)cc1OC1CCN(C(C)C)CC1 (stereo unspecified) | 0.03% |
| CN(c1ccccc1)S(=O)(=O)c1cc(C(=O)OCC(=O)N2CCN(C(=O)c3ccco3)CC2)ccc1Cl | 3.06% |
| Cc1ccc2nc(-c3ccncc3)cc(C(=O)Nc3ccncc3)c2c1 | 21% (active) |
| O=C(COc1ccccc1F)Nc1nc(-c2ccccn2)cs1 | -1.27% |
| CCc1cccc(C)c1NS(=O)(=O)c1c(C)nc2sccn2c1=O | 0.59% |
| CCc1ccc(NC(=O)CN2C(=O)CSC2=O)cc1 | 13.7% (active) |
| CC(C)(C)C1C/C(=C/c2ccco2)C(=O)/C(=C/c2ccco2)C1 (stereo unspecified) | 10.1% (active) |
| Cc1ccc(SCCC(=O)Nc2cc(C)on2)cc1 | -4.61% |
| CCOC(=O)CNC(=O)CSc1nnc(-c2cccc(OC)c2)n1CC | 1.82% |
| O=C(NCc1ccccc1)c1ccc(S(=O)(=O)Nc2cccc(C(F)(F)F)c2)cc1 | 2.56% |
| CCn1c(C(C)C)n[nH]c1=S | 1.98% |
| COc1cc(SC#N)ccc1N=Cc1c(C)[nH]n(-c2ccc(C)cc2)c1=O | 11.4% (active) |
| CN(Cc1ccccc1F)C(=O)C(Cc1ccccc1)NC(=O)c1ccccc1 (stereo unspecified) | -1.74% |
| CCn1c(SCC(=O)N/N=C/c2ccccc2OCC(=O)O)nnc1-c1ccc(C(C)(C)C)cc1 | -0.31% |
| COc1ccc(C(=O)NC(=S)Nc2ccccc2N2CCN(S(C)(=O)=O)CC2)cc1OC | -1.57% |
| Cc1cccc(/C=N/NC(=O)CNc2cccc3ccccc23)n1 | 2.33% |
| O=C(COC(=O)c1ccccc1F)Nc1cc(S(=O)(=O)N2CCOCC2)ccc1N1CCCC1 | -1.44% |

| SMILES | activation |
| --- | --- |
| COc1ccc(N(CC(=O)NC2CCCC2)C(=O)CS(=O)CC(=O)Nc2ccc3c(c2)OCO3)cc1 (stereo unspecified) | 1.5% |
| O=C(CSc1ccccc1)Nc1cccc(S(=O)(=O)N2CCCCC2)c1 | -8.72% |
| C#CCOCCOCCOCCNc1nc(N2CCN(C(=O)Cn3cc(CCO)nn3)CC2)nc(N2CCN(C(=O)Cn3cc(CCCN=C(N)N)nn3)CC2)n1 | -2.92% |
| Cc1ccc(/C([O-])=C(/C(=S)NCc2ccco2)[n+]2ccccc2)cc1[N+](=O)[O-] | 0.24% |
| COc1ccc(/C=C(\NC(=O)c2ccc(OCC(C)C)cc2)C(=O)OCc2ccco2)cc1 | -0.73% |
| COc1ccc(C(=O)NC(=S)Nc2ccc(Cl)cn2)cc1OC | 0.47% |
| N#CCCN(C(=O)COC(=O)c1ccc(S(=O)(=O)N2CCCCCC2)cc1)c1ccccc1 | -3.52% |
| CS(=O)(=O)c1ccc2c(c1)SC1=NC(=O)/C(=C/c3ccco3)C(=N)N12 | 3.34% |
| COc1ccc(S(=O)(=O)Nc2cccnc2)c(Cl)c1Cl | -1.41% |
| O=C(COc1ccc(Cl)cc1[N+](=O)[O-])N1CCCCC1 | -1.55% |
| CCc1c(Nc2ccccc2Cl)nc(N)[nH]c1=O | -3.6% |
| Cc1cccc2sc(N(CCCN(C)C)C(=O)CCS(=O)(=O)c3ccccc3)nc12 | 23.6% (active) |
| CCCNC(=S)NC1CC2CCCC(C1)N2CC(C)C (stereo unspecified) | 4.6% |
| O=C(Nc1ccc(C(=O)N2CCOCC2)cc1)Nc1cccc(C(F)(F)F)c1 | 28.4% (active) |
| N#CCCN(C(=O)COC(=O)c1ccc2c(c1)OCCO2)c1ccccc1 | 5.45% |
| CC(Cc1ccccc1)C(=O)N(C)Cc1ccccc1 (stereo unspecified) | 12.5% (active) |
| CC(C)(C)C(=O)NC(NC(=S)Nc1ccc(S(N)(=O)=O)cc1)C(Cl)(Cl)Cl (stereo unspecified) | 3.71% |
| O=C(COc1ccc(-n2cnnn2)cc1)Nc1ccccc1Cl | 5.09% |
| O=C(CCl)NNc1cccc(Cl)n1 | -8.59% |
| CCNS(=O)(=O)c1ccc(NC(=O)Nc2cccc(C(F)(F)F)c2)cc1 | 12.8% (active) |
| Cc1ccc(Cn2c(SCC(=O)N/N=C/c3ccccc3OCC(=O)O)nc3ccccc32)cc1 | 13.2% (active) |
| CCOc1ncccc1C(=O)OCC(=O)N1c2ccccc2CC1C (stereo unspecified) | -1.04% |
